# NALP3 yeast inh: NALP3 inhibition in yeast; Yeast reconstituted NLRP3/ASC/caspase-1, beta-gal luminescence, 24 h; inhibition, % at 10 µM; 330,000 tested, 0.39% active; AID 2825;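 active = inhibition of 50% or more; inactive = inhibition below 50%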;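 note: plate controls were induced DMSO wells for no effect and uninduced yeast grown without galactose for full effect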
# SKKanGAS inh: blocks kanamycin growth of S. pyogenes SKKanGAS strain; BacTiter-Glo, 6 h; inhibition, % at 7.5 µM; 300,000 tested, 1.3% active;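 active = mean replicate score, as percent of positive control median, at least 50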;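 note: strain carries kanamycin resistance gene driven by streptokinase promoter and grows in 40 µg/ml kanamycin; loss of luminescence reflects streptokinase promoter inhibition or plain growth inhibition; 0% = median of DMSO wells and 100% = positive control at its reference dose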
# NALP1 yeast inh: inhibitors of NALP1 inflammasome in yeast | inhibition, % at 10 µM | 280,000 tested, 0.61% active | S. cerevisiae NALP1/ASC/caspase-1 growth, X-gal OD620, 72 h; in the data active = inhibition mostly above about 24%, no sharp cut-off; inactive = mostly below about 32%
# tim23-1 inh: growth inhibitors of tim23-1 mutant yeast; inhibition, % at 20 µM; 330,000 tested, 1.3% active; S. cerevisiae tim23-1 growth, BacTiter-Glo luminescence, 24 h;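 active = growth inhibition of the mutant yeast at or above 50%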;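 note: temperature-sensitive mutant grown at 25 °C; plate controls were DMSO-treated mutant yeast for no effect and medium wells lacking yeast for full effect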
# tim10-1 inh: growth inhibitors of tim10-1 mutant yeast; S. cerevisiae tim10-1 ts strain growth, BacTiter-Glo, 24 h; inhibition, % at 20 µM; 330,000 tested, 2.2% active; AID 463190;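 active = inhibition of at least 40%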;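 note: mutant grown at 25 °C; 0% = DMSO wells with yeast and 100% = wells holding no yeast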
# TIM10 inh: growth inhibitors of TIM10 yeast strain | 330,000 tested, 1.4% active | AID 463195 | S. cerevisiae TIM10 strain growth, BacTiter-Glo luminescence, 24 h | inhibition, % at 10 µM;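 active = inhibition of 40% or more at the single tested concentration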;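 note: wild-type TIM10 isogenic control strain grown at permissive 25 °C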
# tim10-1 confirm: confirmation of tim10-1 mutant yeast growth inhibitors | shares compounds with tim10-1 inh | S. cerevisiae tim10-1 ts strain growth, BacTiter-Glo, 24 h | inhibition, % at 20 µM | 7,400 tested, 56% active | AID 463213;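 active = inhibition of yeast growth at or above a set limit in either of two repeat tests at 20 µM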;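 note: tim10-1 mutant grown at permissive 25 °C to find synthetic lethal compounds; 0% = DMSO yeast wells and 100% = medium wells without yeast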
# Starred values were filed as active, the others as inactive; / = not tested or not shown. The list is not random: actives were taken first. Their share in the collection is about 4.9%.
SMILES,NALP3 yeast inh,SKKanGAS inh,NALP1 yeast inh,tim23-1 inh,tim10-1 inh,TIM10 inh,tim10-1 confirm
O=C(Nc1nccs1)c1ccc(-c2ccc(Cl)cc2Cl)o1,23,16,17,4,14,-41,/
COc1ccc(C(=O)NCC(=O)OCC(=O)c2ccc(Cl)cc2)cc1OC,-6,2,-7,0,5,2,/
COc1ccccc1CNC(=O)CCCn1nc(C)c2c(C)n(-c3ccccc3)nc2c1=O,5,1,-9,31,35,6,/
Cn1c(CSc2nnc(SCc3ccccc3)s2)nc2ccccc21,-3,-1,-5,41,56*,37,42*
O=C1N/C(=C/c2ccc(Br)s2)C(=O)N1c1ccccc1,6,-6,2,11,46*,-7,30
O=C(CSc1nnc(CCc2ccccc2)n1-c1ccc(Cl)cc1)NCc1ccccc1,14,6,-11,1,43*,16,12
CCS(=O)(=O)N1Cc2ccccc2CC1C(=O)Nc1ccc(F)c(F)c1F (stereo not given),18,-4,1,15,6,7,/
O=C(/C(N=Nc1cccc(C(F)(F)F)c1)=C(/O)c1cccs1)C(F)(F)F,9,24,-6,41,40*,0,31*
O=C(N/N=C/c1cc(Br)c(O)c(Br)c1)c1cccc(C(F)(F)F)c1,25,10,26,16,13,9,/
CCCC/C(O)=C1\C(=O)CC(C)(C)CC1=Nc1ccccc1OC,-36,-4,10,31,41*,26,26
CCOC(=O)C1(S(=O)(=O)c2ccc(Cl)cc2)CCN(Cc2ccc(C)cc2)CC1,6,2,5,45,50*,28,28
Cc1c(C(=O)NCC2COc3ccccc3O2)oc2ccc(S(=O)(=O)N3CC(C)CC(C)C3)cc12 (stereo not given),23,7,48,16,0,-7,/
FC(F)(F)c1ccc(NC(=S)NC2CCCCC2)cc1,39,16,0,36,43*,36,38*
CCOC(=O)n1c(=O)n(Cc2ccc(OC)cc2)c2ccccc21,4,8,12,49,50*,21,46*
O=C(Nc1c(-c2ccccc2)nc2ccccn12)c1ccccc1F,9,5,24,16,30,20,/
COc1ccc(/C=C\C(=O)O[C@@H]2C(O)C(O[C@@H]3OC(C)[C@H](O[C@@H]4OCC(O[C@H]5O[C@H](CO)[C@@H](O)C(O)C5O)C(O)C4O)C(O)C3O)[C@H](OC(=O)[C@]34CCC(C)(C)C[C@@H]3C3=CCC5[C@@]6(C)CC(O)C(O[C@@H]7OC(CO)C(O)[C@H](O)[C@H]7O)[C@@](C)(C(=O)O)C6CC[C@@]5(C)[C@]3(CO)CC4)O[C@H]2C)cc1 (stereo not given in full),26,/,/,16,48*,-12,38*
CCOCCOC(=O)c1ccc(NC(=O)C2COc3ccccc3O2)cc1 (stereo not given),26,-1,6,41,42*,14,26
S=c1[nH]nc(-c2ccccc2Br)n1Cc1ccccc1,16,-15,-14,29,41*,21,26
CCc1nc2ccccc2[nH]c1=O,16,-4,0,4,-23,6,/
COC(=O)c1cn(-c2ccccc2)nc1-c1ccc(OC)c(OC)c1,21,-5,9,38,42*,15,9
COc1ccc(N(C(=O)Cn2nnc(-c3ccccc3F)n2)C(C(=O)NCC2CCCO2)c2ccc(Cl)cc2)cc1 (stereo not given),0,8,-5,10,-2,-7,/
O=C(Cn1cc2c(n1)CCCC2)NCCCN1CCN(Cc2ccccc2)CC1,12,-9,0,-1,3,12,/
Cc1ccc(-c2nn3c(C)nnc3c3ccccc23)cc1S(=O)(=O)N1CCN(CCO)CC1,23,-4,0,16,44*,6,7
CCN(Cc1ccccc1)C(=O)C1CCN(S(=O)(=O)c2ccc3c(c2)OCCO3)CC1,23,-3,4,16,8,22,/
CN(CC(=O)Nc1ccccc1Cl)C(=O)COC(=O)/C=C/c1cccc(C(F)(F)F)c1,7,/,/,11,8,5,/
SMILES,NALP3 yeast inh,SKKanGAS inh,NALP1 yeast inh,tim23-1 inh,tim10-1 inh,TIM10 inh,tim10-1 confirm
CCOC(=O)c1ccc(S(=O)(=O)N2CCN(CC(=O)NC(=O)NC3CCCCC3)CC2)cc1,-6,7,15,11,44*,16,28
O=C(Nc1ccc(-c2nc3cc(NC(=O)c4cccs4)ccc3o2)cc1)c1cccs1,37,2,12,-14,6,-22,/
COC(=O)c1cccnc1-n1c(=O)c2cccnc2n(Cc2ccc(Cl)cc2)c1=O,5,3,17,45,49*,38,37*
CN1CCN(C(=O)c2ccc(CS(=O)Cc3ccc(Cl)cc3)o2)CC1 (stereo not given),-3,3,29,11,7,-5,/
CC(Oc1ccc(F)cc1)C(=O)Nc1cc(S(=O)(=O)N2CCOCC2)ccc1N1CCCCC1 (stereo not given),20,12,/,18,28,6,/
COc1cccc(C2C3=C(CC(C)(C)CC3=O)Nc3cc4c(cc32)OCO4)c1 (stereo not given),-3,-5,-20,28,44*,-14,11
CCOC(=O)c1nn(-c2cccc(Cl)c2)c2nc(Nc3ccccc3)cc(=O)n12,4,27,25,18,11,20,/
Cc1ccc2sc(N(CCCN(C)C)C(=O)c3ccc(S(=O)(=O)N4CCc5ccccc5C4)cc3)nc2c1C,15,6,/,20,40*,20,29
Cc1cc(C)c2nc(C(F)(F)F)c(C#N)c(N)c2c1,25,-5,3,11,42*,30,20
Cc1ncc([N+](=O)[O-])n1CC(=O)Nc1ccc2c(c1)OCO2,0,8,-2,5,7,7,/
Cc1ccccc1S(=O)(=O)c1c(C)cc(C)n(CC(C)C)c1=O,-14,11,-4,20,48*,30,25
CN(C)CCn1c(=O)n(-c2cccc(Cl)c2)c(=O)c2c3c(sc21)CCCCC3,12,-1,7,22,14,7,/
COc1cc(C)c(NC(=S)Nc2ccc(Cl)c(Cl)c2)cc1OC,-6,4,11,34,45*,26,23
Cc1cc2[nH]c(=O)c(=O)[nH]c2cc1S(=O)(=O)NC1CCCCC1C (stereo not given),4,4,9,5,15,1,/
C=CCOCCN1C(=O)C2C(c3ccccc3)C=CC(c3ccccc3)C2C1=O (stereo not given),8,2,25,41,41*,25,24
O=C1NCCN1Cc1ccccc1,2,4,8,1,1,-4,/
OCc1ccc(-c2nn(Cc3ccccc3)c3ccccc23)o1,10,-6,/,44,40*,3,30*
CCOC(=O)C1CCN(C(=O)COC(=O)c2ccc(Br)o2)CC1,16,-3,19,2,-4,-13,/

# Bioassay records from PubChem.
